Many of the other results were omitted from the sample, so hits are more common in it than they were.
Pin1 inhibitor = qHTS Assay to Find Inhibitors of Pin1. Peptidyl-prolyl cis-trans isomerase NIMA-interacting 1 (Homo sapiens), Q13526. Pin1 FP peptide displacement, HiFluor488, 10 min. Potency, µM (series often up to 115 µM), actives largely listed as inhibitors. 390,000 compounds, 0.009% hits; active = well fitted inhibition curve with a large enough effect in the polarisation, with a control signal flat, not every such curve was filed as active; inconclusive = small, poorly fitted or top-dose-only effect, or effect the other way, or a change in a side signal; inactive = no such curve, though single readings can be large or run the other way; the % refers to the polarisation
Target sequence (Q13526 whole entry, looked up): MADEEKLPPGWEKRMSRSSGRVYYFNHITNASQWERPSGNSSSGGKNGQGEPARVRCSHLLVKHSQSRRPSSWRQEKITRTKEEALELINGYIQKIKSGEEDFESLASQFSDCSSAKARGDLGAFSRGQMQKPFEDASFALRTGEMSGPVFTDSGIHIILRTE
Tb PFK inh-1 = qHTS Assay to Find Inhibitors of T. brucei phosphofructokinase; T. brucei PFK, ADP-Glo luminescence; Potency, µM (titrated, usually from 57.5 µM), usual class: inhibitors; 330,000 compounds, 0.17% hits; AID 485367, 2010; note: nearly all actives have a fitted effect of over 60% in size
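Luminescent ADP detection (ADP-Glo, two-step: ATP depletion then ADP-to-ATP conversion for luciferase) reported PFK activity after 45 min room-temperature reaction of 1.25 nM enzyme with 0.5 mM F6P and 0.1 mM ATP at pH 8.0.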
PGK inhibitor = qHTS Assay to Find Inhibitors of Phosphoglycerate Kinase; Phosphoglycerate kinase, glycosomal (Trypanosoma brucei brucei), P07378; PGK/GAPDH coupled, Kinase-Glo luminescence, 60 min; Potency, µM (titrated, usually from 57.5 µM), hits mostly inhibitors; 380,000 compounds, 0.043% hits; AID 602233, 2012; note: nearly all actives have a fitted effect of over 60% in size
Target sequence (P07378 whole entry, looked up): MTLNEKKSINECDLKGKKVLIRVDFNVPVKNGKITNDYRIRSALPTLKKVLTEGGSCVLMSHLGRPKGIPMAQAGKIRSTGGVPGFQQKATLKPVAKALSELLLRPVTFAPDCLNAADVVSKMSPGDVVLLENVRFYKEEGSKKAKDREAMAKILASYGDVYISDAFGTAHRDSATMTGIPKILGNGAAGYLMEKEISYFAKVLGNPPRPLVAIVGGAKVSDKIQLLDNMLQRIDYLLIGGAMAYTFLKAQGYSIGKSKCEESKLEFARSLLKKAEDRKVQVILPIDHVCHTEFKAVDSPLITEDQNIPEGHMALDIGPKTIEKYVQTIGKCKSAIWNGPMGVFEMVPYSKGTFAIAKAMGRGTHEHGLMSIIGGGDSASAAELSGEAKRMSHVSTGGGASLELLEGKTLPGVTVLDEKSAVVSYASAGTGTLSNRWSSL
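Luminescent ATP detection (Kinase-Glo Plus) follows a 60-minute room-temperature incubation, with wells lacking PGK as controls. Buffer: 100 mM TEA (pH 7.6), 5 mM MgCl2, 0.01% Tween-20. Coupling enzyme GAPDH (100 nM final) supplies unstable 1,3-BPG in-well.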
PI4K2A block = qHTS for small molecular inhibitors of PI4K2A. purified PI4K2A, ADP-Glo luminescence, 1 h; active compounds read low. AID 1346378, 2018. Phosphatidylinositol 4-kinase type 2-alpha (Homo sapiens), Q9BTU6. activity change, negative = inhibition, % at 76.9 µM. 420,000 compounds, 0.13% hits; in the data active = activity change below about -50%; inconclusive = mostly about -30% to -49%
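ADP-Glo luminescence measured ADP generated by PI4K2A enzyme (4 ug/mL before mixing) with 1.2 mM PI substrate (pre-mix) and 300 microM ATP (pre-mix). Tris pH7.5 buffer with MgCl2, Triton X-100; 1 h reaction at ambient temperature.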
PI5P4Ka inh = qHTS for Inhibitors of phosphatidylinositol 5-phosphate 4-kinase (PI5P4K); Phosphatidylinositol 5-phosphate 4-kinase type-2 alpha (Homo sapiens), P48426; PI5P4Kalpha enzyme, ADP-Glo luminescence, 60 min; active compounds read low; AID 652105, 2013; max response, %; 330,000 compounds, 1.2% hits; active = max response of -50% or lower; inconclusive = between -30% and -50%; inactive = -30% or higher; note: value at the top dose of about 77 µM
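Enzyme plus substrate dispensed, test compounds pinned in, then ATP (5 microM final) added. After 60 min at RT, ADP-Glo reagent 1 for 45 min and reagent 2 for 30 min preceded luminescence imaging.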
TbPFK ATP = Tb PFK orthogonal confirmatory assay using ATP depletion (Kinase-Glo Plus) as an alternative measure of Tb PFK activity: Hit Validation | shares compounds with Tb PFK inh-1 | Tb PFK enzyme, ATP depletion, Kinase-Glo Plus luminescence | Potency, µM (top dose mostly 57.5 µM) | 1,100 compounds, 47% hits | AID 504636, 2011; calls by dose curve; note: nearly all actives have a fitted effect of over 60% in size
Tb PFK inh-2 = Inhibitors of T. brucei phosphofructokinase: Hit Validation. Potency, µM (top dose mostly 57.5 µM), hits mostly inhibitors. shares compounds with Tb PFK inh-1. purified T. brucei PFK, ADP-Glo luminescence, 45 min. 1,100 compounds, 41% hits; note: nearly all actives have a fitted effect of over 60% in size
A number is an active result; n = inactive; u = inconclusive; x = no result given. Unless noted, calls come from the whole dose curve; as a rule, active = well fitted curve in the direction sought with a large enough effect; inconclusive = small, poorly fitted or top-dose-only effect, or another doubt; inactive = no such curve, though single readings can be large; an effect the other way counts as inactive or inconclusive.

SMILES	Pin1 inhibitor	Tb PFK inh-1	PGK inhibitor	PI4K2A block	PI5P4Ka inh	TbPFK ATP	Tb PFK inh-2
CNC1(c2ccccc2Cl)CCCCC1=O (configuration not stated)	n	x	n	n	n	x	x
NC(=O)CNC(=O)C1CCCc2c1[nH]c1ccc(Cl)cc21 (configuration not stated)	n	6.01µM	n	n	x	2.39µM	3.38µM
Clc1ccc2scc(CN3CCCCC3)c2c1	n	u	n	n	n	u	u
Cc1ccc2[nH]c3c(c2c1)CN(C(=O)CN1C[C@H]2C[C@@H](C1)c1cccc(=O)n1C2)CC3	u	n	n	n	n	x	x
O=C(CCNc1ccc(F)c(Cl)c1)c1ccco1	n	u	n	n	x	13.5µM	21.3µM
C[C@]12CC[C@H]3[C@@H](CCC4=CC(=O)CC[C@@H]43)[C@@H]1CC[C@@H]2OC(=O)CCc1ccco1	x	x	x	n	x	x	x
O=C(O)[C@@H](c1ccccc1)N1Cc2ccccc2C1=O	n	u	n	n	n	u	u
Cc1nn(Cc2ccccc2)c(C)c1C(=O)NCc1ccccc1	n	n	n	n	n	x	x
COc1cc(SSc2cc(OC)cc([N+](=O)[O-])c2N)c(N)c([N+](=O)[O-])c1	n	3.4µM	x	n	-93	2.4µM	2.7µM
CN(C)c1ccc(/C=N\NC(=O)c2ccc(Cn3cc(Cl)cn3)cc2)cc1	n	12µM	n	n	n	2.69µM	3.38µM
N#CCCn1cc(C(=O)Nc2ccc(F)cc2)c(-c2ccc([N+](=O)[O-])cc2)n1	n	n	n	n	n	x	x
O=C1c2ccccc2C(=O)N1/N=C/c1ccc(O)c(O)c1O	x	19µM	n	n	-55.2	10.7µM	26.9µM
CC(=O)c1cc(Cc2csc(C(C)=O)c2)cs1	n	27µM	n	n	x	13µM	30µM
O=c1[nH]c(=S)n(-c2ccccc2F)c(O)c1C=NCCN1CCNCC1	n	n	n	n	n	x	x
O=C(CCc1ccccc1)NNC(=O)c1ccc(NC(=O)c2ccccc2)cc1	n	u	n	n	n	u	u
CCOC(C[n+]1c(-c2ccccc2)cc(C)cc1-c1ccccc1)OCC	n	n	n	n	n	x	x
CCOc1ccc2c(c1)c(C(C)=O)c(C)n2Cc1ccco1	n	n	n	n	n	x	x
O=C1CC(c2ccc(Br)cc2)c2c(c3ccccc3oc2=O)O1 (configuration not stated)	u	x	n	n	x	x	x
CC(=O)Nc1ccc(SCC(=O)c2ccc(Br)s2)cc1	n	24µM	n	n	n	u	n
NS(=O)(=O)c1ccc(NC(=S)NCc2ccc(F)cc2)cc1	n	24µM	n	n	n	11µM	24µM
S=C(NCc1ccc(Cl)cc1)Nc1ccncc1	n	8.5µM	n	n	n	7.6µM	12µM
O=C(Cc1ccccc1)OCC(=O)c1ccccc1	n	n	n	n	n	x	x
Clc1ccc2[nH]c3c(c2c1)CCNC3	n	u	n	n	n	x	x
Cc1cccc(N2CCC3(CC2)C(=O)NC(=O)NC3=O)c1	n	x	n	n	n	x	x
O=C(COC(=O)c1cccc(S(=O)(=O)N2CCc3ccccc3C2)c1)NCc1ccco1	n	11µM	n	n	n	n	u
SMILES	Pin1 inhibitor	Tb PFK inh-1	PGK inhibitor	PI4K2A block	PI5P4Ka inh	TbPFK ATP	Tb PFK inh-2
O=C(CCNc1ccc(Cl)c(C(F)(F)F)c1)c1ccco1	n	u	n	n	n	u	u
Cc1ccc(S(=O)(=O)N2CC2(C)CCl)cc1 (configuration not stated)	n	n	n	n	n	x	x
CCCCCn1c(=O)c(C(=O)NCCc2ccccc2)c(O)c2ccccc21	n	n	n	n	n	x	x
Cc1c(C=C2C(=O)N(C)C(=O)N(C)C2=O)c(=O)n(-c2ccccc2)n1C	n	u	n	n	n	x	x
CCOC(=O)c1c(-c2ccco2)csc1NC(=O)COC(=O)c1cnccn1	u	6.7µM	n	n	-64	24µM	n
O=C(COc1ccc(Cl)cc1)NCCc1cnc[nH]1	n	n	n	n	n	x	x
O=c1[nH]c(=S)n(-c2ccc(Cl)cc2)c(O)c1C=Nc1ccc(N2CCOCC2)cc1	u	n	n	n	n	x	x
CC1=C(C(=O)Nc2ccccc2)C(c2ccc[nH]2)n2ncnc2N1 (configuration not stated)	u	u	x	u	x	u	n
O=C(Nc1ccc2c(c1)OCCO2)c1ccc(Cl)c([N+](=O)[O-])c1	n	26.9µM	n	n	n	12µM	26.9µM
COc1cc2c(cc1O)[C@H]1Cc3ccc(OC)c(O)c3CN1CC2	x	x	x	x	x	n	n
Cc1cccc(Cc2cnc[nH]2)c1C	x	x	x	n	x	x	x
Cc1cc(NS(=O)(=O)c2ccc(NC(=O)/C=C/c3ccc(C)o3)cc2)nc(C)n1	n	u	n	n	u	n	u
COc1ccc(NCc2ccc([N+](=O)[O-])s2)cc1	u	u	n	n	n	13µM	27µM
NCCc1ccc(S(N)(=O)=O)cc1	n	n	n	n	n	x	x
CCN1CCN(C(=O)COc2ccc(S(=O)(=O)N3CCOCC3)cc2C)CC1	n	n	n	n	n	x	x
CCOc1ccc(C(=O)OCC(=O)NCc2ccco2)cc1OCC	n	u	n	n	u	u	n
NC(=O)c1ccc(C(=O)Nc2ccc([As](=O)(O)O)cc2)cc1	x	n	x	x	x	x	x
CC(=O)OC(C)(C)/C=C/C(=O)C(C)(O)C1[C@H](O)C[C@@]2(C)C3CC=C4C(CC[C@@H](O)C4(C)C)[C@]3(CO)C(=O)C[C@]12C (some centres not stated)	n	n	n	n	n	x	x
COc1ccccc1C(=O)Nc1ccc2c(c1)C(=O)NC2=O	n	24µM	n	n	n	19µM	u
CC(C)[C@H](NC(=O)N1C[C@H]2C[C@@H](C1)c1cccc(=O)n1C2)C(=O)Nc1ccccc1F	n	n	n	n	n	x	x
NS(=O)(=O)c1ccc(NC(=S)NC2CCCC2)cc1	n	u	n	n	n	n	n
Cc1occc(=O)c1OC(=O)Nc1ccc(Cl)c(Cl)c1	n	30µM	n	n	n	u	u
CC(=O)Nc1ccc(OC(=O)N(C)c2ccccc2)cc1	n	n	n	n	n	x	x

Assay outcomes deposited in PubChem BioAssay by National Center for Advancing Translational Sciences (NCATS).
